Measurements taken from PubChem BioAssay (EPA / NIEHS).
“And” between values parts separate entries of the source, which are not always exact repeats. Equal values may be shown once. The source holds several records for some structures; these can differ, active in one and inactive in another. The source made the active and inactive calls. Rule for the calls: active = hit-call score of the fitted dose curve at least 0.9, where 1 is the maximum; inactive = score below 0.9.

Test: CCTE_Shafer_MEA_dev_per_burst_spike_percent: CCTE's Neural Network Formation Assay for Percent of Spikes in a Burst, Shafer Lab (AID 2284032)
Experimental: CCTE_Shafer_MEA_dev assay is conducted using Axion Biosystems 48 well microelectrode array (MEA) plates and Maestro recording system. Each well of the MEA plate contains a grid of 16 microelectrodes embedded in the culture surface. Electrically active cells, such as neurons, can be cultured over the electrodes, and electrical activity in these cells can be recorded extracellularly. The spontaneous firing of neurons is captured from each electrode on a microsecond timescale providing both temporally and spatially precise data. […] The CCTE_Shafer_MEA_dev assay uses primary cultures of rat cortical neurons. Recordings are made on days post-plating 5, 7, 9 and 12. As these cultures mature over time, neural networks develop functional activity and form cohesive networks in which electrical activity can be highly coordinated. CCTE_Shafer_MEA_dev_per_burst_spike_percent is 1 of 19 assay components of the CCTE_Shafer_MEA_dev assay. It measures the percentage of spikes (action potential firings) in a single-electrode burst (temporally-clustered group of spikes) as the total number spikes in bursts divided by the total number of spikes during a recording in a microelectrode array (MEA) using Axion Biosystems Maestro 768 channel amplifier with the AxIS adaptive spike detector. The percent of spikes in bursts is averaged across the actively bursting electrodes to report a well-mean value. To collapse across multiple recordings made on days post-plating 5, 7, 9 and 12, the trapezoidal area-under-the-curve of the component is calculated.Data from the assay component CCTE_Shafer_MEA_dev_per_burst_spike_percent was analyzed into 1 assay endpoint. This assay endpoint, CCTE_Shafer_MEA_dev_per_burst_spike_percent, was analyzed in the negative analysis fitting direction relative to DMSO as the negative control and baseline of activity. Using a type of functional reporter, gain or loss-of-signal activity can be used to understand electrical activity.
On the day prior to culture, each well was coated thoroughly with 150 uL of 0.05% polyethyleneimine (PEI, Sigma Cat P3143) in 50 mM HEPES (Sigma Cat H7523) at a pH of 8. The plate was incubated at 37C for one hour. PEI was rinsed out with 500 uL of sterile water three times. Plates were stored at 4C until the day of culture. This culture was plated at a seeding density of 1.5 x 10^5 cells/well on a 48-well MEA plate, prepared as described above. Cells were administered via a 25 uL media/laminin ([…]; Sigma Cat L2020-1MG) drop directly onto the microelectrode array, as adding the cells with the laminin results in better attachment than pre-coating with laminin. After 2 hours, an additional 475 uL of cortical media was added and the cells returned to the incubator. Exposure starts at day 0 of plating and is continued over twelve days of network development until the experiment is terminated. Cells are fed with fresh medium on DIV 5 and 9, following the recordings on those days. The entire volume of media in the well is exchanged and any vehicle or compound treatment is renewed. Complete details are found in OP-NHEERL/ISTD/SBB/TJS/2015-03-r0 (available on request, email shafer.tim@epa.gov). Measurement of the electrical activity is non-invasive, and recordings can be made from the same plate over multiple different days of the culture. In cortical neurons, this allows for the measurement of extracellular action potentials over the period during which networks form in the MEA plate.

Row | Compound | outcome | AC50
1 | CCSC(=O)N1CCCCCC1 | inactive | 
2 | O=C1C2CC=CCC2C(=O)N1SC(Cl)(Cl)Cl (configuration not stated) |  | 16.7 µM (active) and 15.7 µM (active)
3 | CC(C)=CC1C(C(=O)OCc2coc(Cc3ccccc3)c2)C1(C)C (configuration not stated) | inactive | 
4 | CC1(C)C(C(=O)OC(C#N)c2cccc(Oc3ccccc3)c2)C1(C)C (configuration not stated) |  | 12.6 µM (active)
5 | COP(=S)(OC)SCn1nnc2ccccc2c1=O | inactive | 
6 | C=C(C)CN(CC)c1c([N+](=O)[O-])cc(C(F)(F)F)cc1[N+](=O)[O-] |  | 18.6 µM (active)
7 | COP(=S)(OC)Oc1ccc([N+](=O)[O-])c(C)c1 | inactive | 
8 | COC(=O)N(C(=O)N1CO[C@@]2(C(=O)OC)Cc3cc(Cl)ccc3C2=N1)c1ccc(OC(F)(F)F)cc1 |  | 23.1 µM (active)
9 | CCCN(CC)CC1COC2(CCC(C(C)(C)C)CC2)O1 (configuration not stated) |  | 0.335 µM (active)
10 | O=C(Nc1ccccc1-c1ccc(Cl)cc1)c1cccnc1Cl | inactive | 9.36 µM (active)
11 | CCOP(=O)(OCC)Oc1nc(Cl)c(Cl)cc1Cl | inactive | 1.39 µM (active) and 15 µM (active)
12 | COP(=O)(OC)O/C(C)=C/C(=O)N(C)C | inactive | 
13 | CCN(CC)c1nc(C)cc(OP(=S)(OC)OC)n1 |  | 30.9 µM (active)
14 | CCOC(=O)C(C)OC(=O)c1cc(Oc2ccc(C(F)(F)F)cc2Cl)ccc1[N+](=O)[O-] (configuration not stated) | inactive | 
15 | CN/C(=N\[N+](=O)[O-])NCc1cnc(Cl)s1 | inactive | 
16 | CNC(=O)Oc1cccc2ccccc12 |  | 15 µM (active)
17 | CCNC(=O)NC(=O)C(C#N)=NOC | inactive | 
18 | CO/N=C(/C1=NOCCO1)c1ccccc1Oc1ncnc(Oc2ccccc2Cl)c1F |  | 1.75 µM (active) and 1.24 µM (active)
19 | CS(=O)(=O)c1ccc(C(=O)C2C(=O)CCCC2=O)c([N+](=O)[O-])c1 | inactive | 
20 | N#CN=C1SCCN1Cc1ccc(Cl)nc1 | inactive | 
21 | CC1(C)C(C=C(Cl)Cl)C1C(=O)OC(C#N)c1cccc(Oc2ccccc2)c1 (configuration not stated) | inactive | 10 µM (active)
22 | CC(C)(C)C(=O)C(Oc1ccc(Cl)cc1)n1cncn1 (configuration not stated) |  | 41.3 µM (active)
23 | Cc1c(COC(=O)[C@@H]2[C@H](/C=C(\Cl)C(F)(F)F)C2(C)C)cccc1-c1ccccc1 |  | 1.65 µM (active) and 1.51 µM (active)
24 | CS(=O)(=O)c1cc(C(F)(F)F)ccc1C(=O)c1cnoc1C1CC1 | inactive | 
